Experimental data: PubChem BioAssay (EPA / NIEHS)
Inconclusive results are not listed. Activity calls are given as the source filed them. Rule for the calls, unless noted: active = hit-call score of the fitted dose curve at least 0.9, where 1 is the maximum; inactive = score below 0.9.

How the values were obtained:
[1] = read-out: E-selectin (Homo sapiens) (UniProt P16581); test: BSK_3C_Eselectin: BioMAP Diversity Plus: 3C Assay for Eselectin Biomarker Activity (AID 2283015); conditions: primary human endothelial cells (HUVEC); actives raise or lower the signal
In short: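 E-selectin ELISA readout, fitted bidirectionally relative to DMSO, taken 24 h post-dosing in HUVEC cultures of the 3C system. Overt cytotoxicity tracked with sulforhodamine B staining of parallel wells.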

[2] = read-out: Interleukin-1 alpha (IL1a), IL1A (gene 3552); test: BSK_BE3C_IL1a: BioMAP Diversity Plus: BE3C Assay for Interleukin-1 alpha (IL1a) Biomarker Activity (AID 2283016); conditions: primary human bronchial epithelial cells; actives raise or lower the signal
In short: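 Measured in human lung primary bronchial epithelial cells: IL-1a by ELISA at 24 h after dosing, with bidirectional fitting against DMSO.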

[3] = read-out: Monocyte Chemoattractant Protein-1 (MCP1), CCL2 (gene 6347); test: BSK_3C_MCP1: BioMAP Diversity Plus: 3C Assay for Monocyte Chemoattractant Protein-1 (MCP1) Biomarker Activity (AID 2283017); conditions: primary human endothelial cells (HUVEC); actives raise or lower the signal
In short: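 MCP-1 was measured by ELISA 24 h after dosing in primary HUVEC 3C cultures and fitted in both directions relative to DMSO; cytotoxicity was checked by SRB total-protein staining in parallel wells.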

[4] = read-out: Monocyte Chemoattractant Protein-1 (MCP1), CCL2 (gene 6347); test: BSK_4H_MCP1: BioMAP Diversity Plus: 4H Assay for Monocyte Chemoattractant Protein-1 (MCP1) Biomarker Activity (AID 2283018); conditions: primary human endothelial cells (HUVEC); actives raise or lower the signal
In short: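 Primary human umbilical vein endothelium is exposed to chemical for 24 h before MCP-1 is assayed by ELISA. Concentration-response fitted bidirectionally relative to DMSO.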

[5] = read-out: Human Leukocyte Antigen - DR isotype (HLADR), HLA-DRA (gene 3122); test: BSK_3C_HLADR: BioMAP Diversity Plus: 3C Assay for Human Leukocyte Antigen - DR isotype (HLADR) Biomarker Activity (AID 2283019); conditions: primary human endothelial cells (HUVEC); actives raise or lower the signal
In short: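 Bidirectional fitting against DMSO was applied to the HLA-DR ELISA signal from human umbilical vein endothelial cells, 24 h post-dose. Cytotoxicity came from parallel SRB total-protein staining; 3C proliferation was counted by SRB at 48 h.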

[6] = read-out: Interleukin-8 (IL8), CXCL8 (gene 3576); test: BSK_3C_IL8: BioMAP Diversity Plus: 3C Assay for Interleukin-8 (IL8) Biomarker Activity (AID 2283020); conditions: primary human endothelial cells (HUVEC); actives raise or lower the signal
In short: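 Using DMSO-treated wells as the baseline, bidirectional curve fitting was applied to ELISA-measured IL-8 from human umbilical vein endothelial cultures sampled 24 h after compound addition.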

[7] = read-out: Monokine induced gamma interferon (MIG), CXCL9 (gene 4283); test: BSK_3C_MIG: BioMAP Diversity Plus: 3C Assay for Monokine induced gamma interferon (MIG) Biomarker Activity (AID 2283021); conditions: primary human endothelial cells (HUVEC); actives raise or lower the signal;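 for AC50: MIG protein level measured by immunoassay in the treated endothelial cultures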
In short: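 ELISA-measured MIG in dosed HUVEC 3C cultures at 24 h, analysed by bidirectional fitting with DMSO defining baseline activity.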

[8] = target: human Vitamin D Receptor (VDR), VDR (gene 7421) (UniProt P11473); test: ATG_VDR_TRANS: Attagene TRANS-FACTORIAL HepG2 Assay for human Vitamin D Receptor (VDR) (AID 2283022; active = hit-call score of the fitted dose curve at least 0.9, where 1 is the maximum)
In short: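 Transactivation by an exogenous VDR-Gal4 chimera in transiently transfected HepG2 cells was measured as reporter transcript level 24 hours after chemical treatment. RT-PCR products were analysed by capillary electrophoresis and fitted in the positive direction relative to DMSO.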

[9] = BSK_3C_SRB: Viability Assessment in the BioMAP Diversity Plus: 3C Assay (AID 2283023); conditions: primary human endothelial cells (HUVEC);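 note: fitted both ways against DMSO so a hit may be signal rise or drop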
In short: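 Cytotoxicity readout in parallel HUVEC 3C cultures: after 24 h compound exposure, cells fixed with 10% TCA, stained with 0.1% SRB and read at 560 nm. Gain or loss relative to DMSO fitted.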

[10] = read-out: Matrix Metallopeptidase 1 (MMP1), MMP1 (gene 4312); test: BSK_BE3C_MMP1: BioMAP Diversity Plus: BE3C Assay for Matrix Metallopeptidase 1 (MMP1) Biomarker Activity (AID 2283024); conditions: primary human bronchial epithelial cells; actives raise or lower the signal
In short: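 In this multiplexed primary-cell system, human bronchial epithelium received chemicals for 24 h before an ELISA for MMP1. Values reflect bidirectional fits normalised to the DMSO baseline.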

[11] = BSK_3C_Vis: BioMAP Diversity Plus: 3C Assay for Morphology Visualization (AID 2283025); conditions: primary human endothelial cells (HUVEC);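 note: fitted both ways so gain or loss versus DMSO counts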;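 for AC50: light microscopy image of cell morphology used as background control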
In short: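 Light-microscopy morphology readout, 24 h exposure, human primary umbilical vein endothelium; analysed relative to DMSO with bidirectional fitting.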

[12] = read-out: Pselectin, SELP (gene 6403); test: BSK_4H_Pselectin: BioMAP Diversity Plus: 4H Assay for Pselectin Biomarker Activity (AID 2283026); conditions: primary human endothelial cells (HUVEC); actives raise or lower the signal
In short: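 Bidirectional fits against DMSO gave the endpoint. Cells: primary human umbilical vein endothelium, chemical-treated for 24 h before ELISA detection of P-selectin.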

[13] = BSK_4H_SRB: Viability Assessment in the BioMAP Diversity Plus: 4H Assay (AID 2283027); conditions: primary human endothelial cells (HUVEC);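 note: cells exposed to compound for 24 h before staining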;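 for AC50: curves fitted both ways versus DMSO so AC50 may be loss or gain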
In short: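 Cytotoxicity read-out in primary human endothelial cells: after 24 h compound exposure, cells were TCA-fixed (10%), stained with 0.1% SRB and absorbance taken at 560 nm. Values fitted in both directions relative to DMSO.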

[14] = BSK_BE3C_SRB: Viability Assessment in the BioMAP Diversity Plus: BE3C Assay (AID 2283028); conditions: primary human bronchial epithelial cells
In short: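 Cytotoxicity read-out: SRB (0.1%) staining of TCA-fixed (10%) human lung bronchial epithelial cells, absorbance 560 nm, 24 h post-dosing. Curves fitted both directions relative to DMSO.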

[15] = read-out: Thrombomodulin, THBD (gene 7056); test: BSK_3C_Thrombomodulin: BioMAP Diversity Plus: 3C Assay for Thrombomodulin Biomarker Activity (AID 2283029); conditions: primary human endothelial cells (HUVEC); actives raise or lower the signal
In short: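 In a multiplexed primary-cell system, human umbilical vein endothelium received chemical and was assayed 24 h later for thrombomodulin by ELISA. Parallel cultures were SRB-stained (0.1% SRB after 10% TCA fixation, read at 560 nm) to flag cytotoxicity.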

[16] = read-out: Urokinase-type plasminogen activator receptor (uPAR), PLAUR (gene 5329); test: BSK_4H_uPAR: BioMAP Diversity Plus: 4H Assay for Urokinase-type plasminogen activator receptor (uPAR) Biomarker Activity (AID 2283030); conditions: primary human endothelial cells (HUVEC); actives raise or lower the signal
In short: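 uPAR level read by ELISA on HUVEC cultures (BioMAP 4H) 24 h post-dosing, analyzed for gain or loss relative to DMSO. Parallel SRB staining assessed overt cytotoxicity.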

[17] = read-out: Vascular endothelial growth factor receptor 2 (Homo sapiens) (UniProt P35968); test: BSK_4H_VEGFRII: BioMAP Diversity Plus: 4H Assay for Vascular endothelial growth factor receptor 2 (VEGFR2) Biomarker Activity (AID 2283031); conditions: primary human endothelial cells (HUVEC); actives raise or lower the signal;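 for AC50: cell-surface VEGFR2 protein level quantified by ELISA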
In short: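 Measured by ELISA after 24 h of compound treatment: VEGFR2 on primary human umbilical vein endothelial cells, fitted in both directions relative to DMSO. Parallel cultures received SRB staining (560 nm) for overt cytotoxicity.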

[18] = read-out: Human Leukocyte Antigen - DR isotype (HLADR), HLA-DRA (gene 3122); test: BSK_BE3C_HLADR: BioMAP Diversity Plus: BE3C Assay for Human Leukocyte Antigen - DR isotype (HLADR) Biomarker Activity (AID 2283032); conditions: primary human bronchial epithelial cells; actives raise or lower the signal
In short: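 BioMAP BE3C format: human bronchial epithelium, 24 h compound treatment, ELISA detection of HLA-DR, with bidirectional analysis relative to DMSO.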

[19] = read-out: Vascular cell adhesion molecule 1 (VCAM1), VCAM1 (gene 7412); test: BSK_4H_VCAM1: BioMAP Diversity Plus: 4H Assay for Vascular cell adhesion molecule 1 (VCAM1) Biomarker Activity (AID 2283033); conditions: primary human endothelial cells (HUVEC); actives raise or lower the signal
In short: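 In this human endothelial (HUVEC) system, biomarker ELISA was run 24 h after compound addition, and total protein in parallel wells was assessed by SRB at 560 nm; DMSO served as negative control.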

[20] = read-out: Interferon-gamma inducible Protein 10 (IP10), CXCL10 (gene 3627); test: BSK_BE3C_IP10: BioMAP Diversity Plus: BE3C Assay for Interferon-gamma inducible Protein 10 (IP10) Biomarker Activity (AID 2283034); conditions: primary human bronchial epithelial cells; actives raise or lower the signal
In short: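 BE3C cells (human bronchial epithelial, primary); 24 h exposure; ELISA for IP-10; DMSO-referenced bidirectional fit.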

Measured: AC50

E-selectin (Homo sapiens), sequence (P16581 whole entry, looked up): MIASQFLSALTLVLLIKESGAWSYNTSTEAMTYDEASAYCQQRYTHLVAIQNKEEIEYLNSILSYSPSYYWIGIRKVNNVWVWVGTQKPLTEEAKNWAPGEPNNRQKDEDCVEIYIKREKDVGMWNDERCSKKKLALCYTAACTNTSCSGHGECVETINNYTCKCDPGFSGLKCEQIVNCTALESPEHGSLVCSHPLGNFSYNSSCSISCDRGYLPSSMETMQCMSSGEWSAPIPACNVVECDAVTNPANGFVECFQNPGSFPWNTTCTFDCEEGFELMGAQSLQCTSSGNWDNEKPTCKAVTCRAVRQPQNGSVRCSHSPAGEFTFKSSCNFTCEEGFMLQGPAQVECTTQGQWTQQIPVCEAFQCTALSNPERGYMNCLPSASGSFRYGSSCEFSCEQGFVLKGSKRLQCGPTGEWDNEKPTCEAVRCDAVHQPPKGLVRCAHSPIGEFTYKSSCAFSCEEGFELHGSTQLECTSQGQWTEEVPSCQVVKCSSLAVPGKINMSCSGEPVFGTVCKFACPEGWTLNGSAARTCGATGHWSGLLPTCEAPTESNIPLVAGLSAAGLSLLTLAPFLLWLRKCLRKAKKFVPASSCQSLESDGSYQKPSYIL
human Vitamin D Receptor (VDR), VDR (gene 7421), sequence (P11473 whole entry, looked up, the tested form may be a part): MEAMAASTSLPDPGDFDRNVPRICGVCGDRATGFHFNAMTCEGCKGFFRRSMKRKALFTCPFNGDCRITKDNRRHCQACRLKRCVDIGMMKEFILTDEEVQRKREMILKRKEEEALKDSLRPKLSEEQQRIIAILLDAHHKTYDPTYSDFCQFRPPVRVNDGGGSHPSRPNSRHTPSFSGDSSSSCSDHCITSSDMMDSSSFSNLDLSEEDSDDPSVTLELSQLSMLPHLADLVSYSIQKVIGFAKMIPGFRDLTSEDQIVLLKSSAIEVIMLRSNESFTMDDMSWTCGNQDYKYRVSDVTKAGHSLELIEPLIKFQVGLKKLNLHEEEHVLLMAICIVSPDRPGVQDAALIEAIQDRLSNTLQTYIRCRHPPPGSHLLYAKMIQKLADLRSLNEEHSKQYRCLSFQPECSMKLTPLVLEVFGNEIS

C=CC(=C)CCC=C(C)C
inactive: [1] | [2] | [3] | [4] | [5] | [6] | [7] | [8] | [9] | [10] | [11] | [12] | [13] | [14] | [15] | [16] | [17] | [18] | [19] | [20]

COc1ccc(-n2nc(C(F)F)cc2-c2ccc(S(C)=O)cc2)cc1 (stereo not drawn)
inactive: [1] | [2] | [3] | [4] | [5] | [6] | [7] | [8] | [9] | [10] | [11] | [12] | [13] | [14] | [15] | [17] | [18] | [19] | [20]

CCCCC(CC)COC(=O)CCCCCCCCC(=O)OCC(CC)CCCC (stereo not drawn)
inactive: [1] | [2] | [3] | [4] | [5] | [6] | [7] | [9] | [10] | [11] | [12] | [13] | [14] | [15] | [16] | [17] | [18] | [19]

CCOC(=O)CC(CC(=O)OCC)(OC(C)=O)C(=O)OCC
inactive: [1] | [2] | [4] | [5] | [6] | [7] | [8] | [9] | [10] | [11] | [12] | [13] | [14] | [15] | [16] | [17] | [18] | [19]

Cc1[nH]cnc1C[C@H]1CCc2c(C)c3ccccc3n2C1=O
inactive: [1] | [2] | [7] | [8] | [10] | [14] | [15] | [17] | [18]
active: [4] 22.9 µM | [5] 29.4 µM | [6] 22.4 µM | [9] 26 µM | [11] 18.4 µM | [12] 21.4 µM | [13] 24 µM | [16] 22.5 µM | [19] 28.9 µM

COc1ccc2sc(C(=O)Nc3nnn[nH]3)c(OC(C)C)c2c1
active: [1] 19.9 µM | [2] 12.2 µM | [3] 12.3 µM | [4] 26.9 µM | [5] 7.28 µM | [6] 17.9 µM | [7] 16.1 µM | [9] 12.5 µM | [10] 14.2 µM | [11] 21.9 µM | [12] 4.45 µM | [13] 20 µM | [16] 12.7 µM | [17] 17.6 µM | [18] 19.9 µM | [20] 19.9 µM
inactive: [8] | [14] | [15] | [19]

CC(C)=CCCC(C)CCO (stereo not drawn)
inactive: [1] | [2] | [3] | [4] | [5] | [6] | [7] | [9] | [10] | [11] | [12] | [13] | [14] | [15] | [16] | [17] | [18] | [19] | [20]

O=C(O)CCN(C1(C(=O)NO)CCCC1)S(=O)(=O)c1ccc(Oc2ccc(F)cc2)cc1
inactive: [1] | [2] | [3] | [4] | [5] | [6] | [7] | [8] | [9] | [10] | [11] | [12] | [13] | [14] | [15] | [16] | [17] | [18] | [19] | [20]

CC(C)CCCCCCCOC(=O)CCCCC(=O)OCCCCCCCC(C)C
inactive: [1] | [2] | [3] | [4] | [5] | [6] | [7] | [8] | [9] | [10] | [11] | [12] | [13] | [14] | [15] | [16] | [17] | [18] | [19]

CCCCCCCCCCCCCCCO
active: [1] 26.9 µM | [3] 32.6 µM | [4] 29.1 µM | [5] 31.4 µM | [6] 31.2 µM | [9] 36.8 µM | [11] 37.3 µM | [12] 31.3 µM | [13] 36.1 µM | [15] 6.63 µM | [17] 36.8 µM | [19] 37.5 µM
inactive: [2] | [7] | [8] | [10] | [14] | [16] | [18] | [20]

Cn1c(=O)cc(Oc2ccc(F)cc2F)c2cnc(NCC(C)(C)O)nc21
active: [3] 3.14 µM | [5] 3.11 µM | [6] 1.91 µM | [15] 4.61 µM
inactive: [1] | [2] | [4] | [7] | [8] | [9] | [10] | [11] | [12] | [13] | [14] | [16] | [17] | [18] | [19] | [20]

NC(=O)NO
inactive: [1] | [2] | [3] | [4] | [5] | [6] | [7] | [8] | [9] | [10] | [11] | [12] | [13] | [14] | [15] | [16] | [17] | [18] | [19]

CC(C)CCO
inactive: [1] | [2] | [3] | [4] | [5] | [6] | [7] | [8] | [9] | [10] | [11] | [12] | [13] | [14] | [15] | [16] | [18] | [19]
